Where “and” joins values, the source holds several entries; their conditions need not be identical. Identical values can stand only once. Some compounds were tested as several samples or in several runs, with calls that do not always agree. Calls of active or inactive are those of the source. Rule for the calls: active = hit-call score of the fitted dose curve at least 0.9, where 1 is the maximum; inactive = score below 0.9.
Assay: CCTE_Shafer_MEA_dev_network_spike_duration_std: CCTE's Neural Network Formation Assay for Standard Deviation of Network Spike Duration, Shafer Lab (AID 2284052);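 note: hits are decreases in network spike duration SD versus DMSO vehicle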
Procedure: CCTE_Shafer_MEA_dev assay is conducted using Axion Biosystems 48 well microelectrode array (MEA) plates and Maestro recording system. Each well of the MEA plate contains a grid of 16 microelectrodes embedded in the culture surface. Electrically active cells, such as neurons, can be cultured over the electrodes, and electrical activity in these cells can be recorded extracellularly. The spontaneous firing of neurons is captured from each electrode on a microsecond timescale providing both temporally and spatially precise data. […] The CCTE_Shafer_MEA_dev assay uses primary cultures of rat cortical neurons. Recordings are made on days post-plating 5, 7, 9 and 12. As these cultures mature over time, neural networks develop functional activity and form cohesive networks in which electrical activity can be highly coordinated. CCTE_Shafer_MEA_dev_network_spike_duration_std is 1 of 19 assay components of the CCTE_Shafer_MEA_dev assay. It measures the standard deviation of the duration of network spikes (temporally-clustered groups of action potential firing across multiple electrodes) during a recording in a microelectrode array (MEA) using Axion Biosystems Maestro 768 channel amplifier with the AxIS adaptive spike detector. To collapse across multiple recordings made on days post-plating 5, 7, 9 and 12, the trapezoidal area-under-the-curve of the component is calculated.Data from the assay component CCTE_Shafer_MEA_dev_network_spike_duration_std was analyzed into 1 assay endpoint. This assay endpoint, CCTE_Shafer_MEA_dev_network_spike_duration_std, was analyzed in the negative analysis fitting direction relative to DMSO as the negative control and baseline of activity. Using a type of functional reporter, gain or loss-of-signal activity can be used to understand electrical activity.
On the day prior to culture, each well was coated thoroughly with 150 uL of 0.05% polyethyleneimine (PEI, Sigma Cat P3143) in 50 mM HEPES (Sigma Cat H7523) at a pH of 8. The plate was incubated at 37C for one hour. PEI was rinsed out with 500 uL of sterile water three times. Plates were stored at 4C until the day of culture. This culture was plated at a seeding density of 1.5 x 10^5 cells/well on a 48-well MEA plate, prepared as described above. Cells were administered via a 25 uL media/laminin ([…]; Sigma Cat L2020-1MG) drop directly onto the microelectrode array, as adding the cells with the laminin results in better attachment than pre-coating with laminin. After 2 hours, an additional 475 uL of cortical media was added and the cells returned to the incubator. Exposure starts at day 0 of plating and is continued over twelve days of network development until the experiment is terminated. Cells are fed with fresh medium on DIV 5 and 9, following the recordings on those days. The entire volume of media in the well is exchanged and any vehicle or compound treatment is renewed. Complete details are found in OP-NHEERL/ISTD/SBB/TJS/2015-03-r0 (available on request, email shafer.tim@epa.gov). Measurement of the electrical activity is non-invasive, and recordings can be made from the same plate over multiple different days of the culture. In cortical neurons, this allows for the measurement of extracellular action potentials over the period during which networks form in the MEA plate.
In the case of CNC(=O)CSP(=S)(OC)OC, the outcome is reported as “inactive”.
In the case of Oc1cc(Cl)ccc1Oc1ccc(Cl)cc1Cl, the AC50 is reported as 7.04 µM (active).
For O=S(=O)(O)C(F)(F)C(F)(F)C(F)(F)C(F)(F)C(F)(F)C(F)(F)C(F)(F)C(F)(F)F, the outcome was “inactive”.
In the case of COP(=O)(OC)OC=C(Cl)Cl, the outcome is reported as “inactive” and the AC50 is reported as 0.852 µM (active).
For CC[C@H](C)[C@H]1O[C@]2(C=C[C@@H]1C)C[C@@H]1C[C@@H](C/C=C(\C)[C@@H](O[C@H]3C[C@H](OC)[C@@H](O[C@H]4C[C@H](OC)[C@@H](O)[C@H](C)O4)[C@H](C)O3)[C@@H](C)/C=C/C=C3\CO[C@@H]4[C@H](O)C(C)=C[C@@H](C(=O)O1)[C@]34O)O2 (tested in a mixture with another compound), the AC50 was 2.28 nM (active) and 0.912 nM (active).
For CC1(C)C(C=C(Cl)Cl)C1C(=O)OC(C#N)c1ccc(F)c(Oc2ccccc2)c1 (configuration not stated), the outcome was “inactive” and the AC50 was 3.51 µM (active) and 3.76 µM (active).
For O=S1OCC2C(CO1)C1(Cl)C(Cl)=C(Cl)C2(Cl)C1(Cl)Cl (configuration not stated), the outcome was “inactive”.
For CC(C)N(C(=O)COc1nnc(C(F)(F)F)s1)c1ccc(F)cc1, the outcome was “inactive”.
For O=C(O)C(F)(F)C(F)(F)C(F)(F)C(F)(F)C(F)(F)C(F)(F)C(F)(F)F, the outcome was “inactive”.
With O=C(O)COc1ccc(Cl)cc1Cl the outcome was “inactive”.
With O=[N+]([O-])/N=C1\NCCN1Cc1ccc(Cl)nc1 the outcome was “inactive”.
For ClC1C(Cl)C(Cl)C(Cl)C(Cl)C1Cl (configuration not stated), the outcome was “inactive”.
In the case of CC1(c2ccc(Oc3ccccc3)cc2)OC(=O)N(Nc2ccccc2)C1=O (configuration not stated), the AC50 is reported as 3.66 µM (active).
With COP(=S)(OC)Oc1ccc([N+](=O)[O-])cc1 the outcome was “inactive”.
In the case of CCC(C)(C)C(=O)OC1=C(c2ccc(Cl)cc2Cl)C(=O)OC12CCCCC2, the outcome is reported as “inactive”.
